# Screening data deposited in PubChem by National Center for Advancing Translational Sciences (NCATS).
# ALOX12 inh: blocks human arachidonate 12S-lipoxygenase; AID 1671190; 580,000 tested, 1.1% active; Potency, µM (series often up to 108 µM), without a hit: top-dose activity change, negative = inhibition, usual class: inhibitors; purified 12hLO, xylenol orange hydroperoxide absorbance
#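 Purified human 12hLO (150 nM final) in 25 mM Hepes, 0.01% Triton X-100, pH 7.0 was preincubated 15 min at room temperature with compound. Then 40 uM arachidonic acid was added, 30 min. Hydroperoxide was read by Fe-XO absorbance ratio 573/405 nm.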
# TDP1 cell noCPT: qHTS for Inhibitors of human tyrosyl-DNA phosphodiesterase 1 (TDP1): qHTS in cells in absence of CPT; DT40 Tdp1-/- hTDP1 cells, no CPT, ATP luminescence, 48 h; Potency, µM (highest dose often 46.2 µM), for inactives: top-dose activity change, negative = growth inhibition, hits mostly inhibitors; 420,000 tested, 15% active; note: nearly all actives have a fitted effect of over 55% in size
#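 Readout: luminescence from CellTiter-Glo after 30 min in the dark at RT. Cells: DT40 Tdp1-/- with stable hTDP1, 400/well. Exposure: compounds alone, ≥48 hr, 37 °C.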
# RORgamma inh: inhibitors of mouse ROR gamma transcriptional activity. 310,000 tested, 5.4% active. Potency, µM (highest dose often 53.6 µM), for inactives: top-dose activity change, negative = inhibition, actives largely listed as inhibitors. Drosophila S2 Gal4-RORgamma UAS-luciferase reporter, 20 h; note: nearly all actives have a fitted effect of over 60% in size
# Target sequence (P51450 whole entry, looked up, the tested form may be a part): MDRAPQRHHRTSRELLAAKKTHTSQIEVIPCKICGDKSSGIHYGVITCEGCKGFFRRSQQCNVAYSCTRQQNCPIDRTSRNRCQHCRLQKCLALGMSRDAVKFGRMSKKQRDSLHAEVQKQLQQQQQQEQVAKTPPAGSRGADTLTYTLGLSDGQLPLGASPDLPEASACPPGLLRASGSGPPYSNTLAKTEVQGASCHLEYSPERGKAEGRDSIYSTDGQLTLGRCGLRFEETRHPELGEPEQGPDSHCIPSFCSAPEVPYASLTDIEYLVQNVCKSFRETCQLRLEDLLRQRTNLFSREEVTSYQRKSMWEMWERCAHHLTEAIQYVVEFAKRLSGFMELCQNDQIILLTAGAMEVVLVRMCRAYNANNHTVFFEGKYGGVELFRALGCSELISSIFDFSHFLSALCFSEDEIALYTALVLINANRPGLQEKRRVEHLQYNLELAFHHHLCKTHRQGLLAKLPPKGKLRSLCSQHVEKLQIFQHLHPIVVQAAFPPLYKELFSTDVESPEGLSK
#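 Stably transfected Drosophila Schneider cells are the test system, with ROR gamma fused to Gal4 and luciferase under UAS control; luminescence is read after 20 hr of 700 uM copper sulfate induction at ambient temperature.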
# DT40 TDP1 CPT: DT40-hTDP1 cell growth loss with CPT | AID 686979 | Potency, µM (doses to about 46.2 µM), inactives show at the highest dose activity change, negative = growth inhibition, hits mostly inhibitors | 420,000 tested, 12% active | chicken DT40 Tdp1-/-;hTDP1 cells + 20 nM CPT, ATP luminescence, 48 h; note: nearly all actives have a fitted effect of over 55% in size
#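 Chicken DT40 Tdp1-/- cells stably complemented with human TDP1 were seeded at 400 cells/well in medium containing 20 nM camptothecin, exposed to pin-transferred compounds, and grown at 37 °C for at least 48 hr. Viability was read as ATP luminescence.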
# ELG1 repair inh: ELG1-dependent DNA repair inhibition | HEK293T ELG1-luciferase reporter, luminescence, 16 h; DNA damage induced by 5-fluorouridine | Potency, µM (titrated, usually from 46.1 µM), inactives show at the top dose activity change, negative = inhibition, actives largely listed as inhibitors | 330,000 tested, 2.3% active; note: nearly all actives have a fitted effect of over 55% in size
#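 Quantitative HTS, concentration-response format. 2,000 cells/well co-treated with 5-fluorouridine and compound, 16 hr in 5% CO2 at 37 °C; ONE-Glo luminescence read after 30 min.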
# VP16 counter: counter-screen for ROR gamma inhibitors: Gal4-VP16 reporter; Drosophila S2 Gal4-VP16 UAS-luciferase, luminescence, 20 h; Potency, µM (titrated, usually from 53.6 µM), without a hit: at the highest dose activity, negative = inhibition, hits mostly inhibitors; 310,000 tested, 3.5% active; AID 2546;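 note: Gal4-VP16 expression switched on by copper sulfate through the metallothionein promoter; nearly all actives have a fitted effect of over 50% in size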
# * hit, by the source's call; ? = inconclusive; . = no result shown; [ ] = remark or other dose. In the library only some 15% were active in any assay of this set; here they are far more common. Calls come from the whole dose curve; as a rule, active = well fitted curve in the direction sought with a large enough effect; inconclusive = small, poorly fitted or top-dose-only effect, or another doubt; inactive = no such curve, though single readings can be large; an effect the other way counts as inactive or inconclusive. % is set by controls: 0 for no effect and ±100 for the full control effect; potency is the fitted concentration of half-maximal effect.
SMILES,ALOX12 inh,TDP1 cell noCPT,RORgamma inh,DT40 TDP1 CPT,ELG1 repair inh,VP16 counter
CCOc1c(CNCCSc2nnnn2C)cccc1OC,-1%,5%,.,-2%,.,.
O=c1oc2cc(Br)ccc2n1CSC1=NCCS1,0%,18µM*,-32%,21µM*,?,-1%
COc1ccc(S(=O)(=O)NCc2cccnc2)cc1Br,55%,5.8µM*,?,4.6µM*,?,11µM*
N#Cc1ccc(CN2CCC3(CC2)CCN(C(=O)c2cc(C(F)(F)F)cc(C(F)(F)F)c2)CC3)cc1,-2%[57.4 µM],13µM*,36%,23µM*,.,-9%
Cn1c(/C(C#N)=C(\O)c2ccc(S(=O)(=O)N3CCCCC3)cc2)nc2ccccc21,11%,?,4.5µM*,?,?,10µM*
CNC(=O)[C@@H]1CN(C(=O)CCc2ccccc2)C[C@H]1COC,9%,.,.,.,.,.
CC(=O)Nc1cccc(NC(=O)C(=O)NCC(c2ccco2)N2CCc3ccccc3C2)c1 (configuration not stated),-17%,23µM*,.,16µM*,-8%,.
COc1ccc(NC(=O)c2oc3ccc(S(=O)(=O)N4CCCCC4)cc3c2C)cc1,-15%,?,.,?,.,.
Cc1ccc2c(c1)c(C)cc[n+]2Cc1ccccc1,-6%,2.9µM*,?,2.6µM*,-14%,-4%
CCc1ccc(C(=O)N2C[C@@H](CO)[C@H](c3nc(CCOC)no3)C2)cc1,55%,.,.,.,.,.
O=C(CNS(=O)(=O)c1ccc(Br)s1)N1CCN(c2ccc(F)cc2)CC1,?,23µM*,?,?,-5%,5%
CC(C)(C)n1nnnc1C(c1cccs1)N(Cc1ccc(Cl)cc1)CC1CCCO1 (configuration not stated),0%,16µM*,?,21µM*,.,?
COc1ccc(C(C(=O)NC2CCCC2)N(C(=O)c2ccoc2C)c2cc(C)cc(C)c2)cc1 (configuration not stated),12%,29µM*,19%,26µM*,-11%,-3%
Cc1nc2ccccc2c(C)c1C(=O)NC1CCCCC1,6%,.,.,.,.,.
Cc1ccccc1C1C=C(c2ccccc2)OC(c2ccccc2)=C1C=O (configuration not stated),5.6µM*,.,.,.,.,.
C=CCc1ccccc1OCC(O)Cn1nc(C(N)=O)c2ccccc2c1=O (configuration not stated),8%,.,.,.,.,.
Nc1ccc(C=C2C=Cc3ccccc32)cc1,?,1%,.,4%,.,.
Brc1cccc(-c2nc3ccccc3o2)c1,7%,.,.,.,.,.
CCC1CCc2sc(C(=O)NCC(c3ccccc3OC)N3CCCC3)cc2C1 (configuration not stated),145%,21µM*,.,16µM*,-7%,.
COc1ccc(OC)c(C(c2nnnn2Cc2ccco2)N2CCN(C)CC2)c1 (configuration not stated),-17%,0%,-10%,-3%,4%,1%
Cc1ccccc1-n1ncc2c1NC(=O)CC21C(=O)Nc2cccc(Cl)c21 (configuration not stated),-26%,.,.,.,.,.
O=C(COc1ccc(F)cc1)Nc1ccc2oc(-c3cccc(Cl)c3)nc2c1,1%,.,.,.,.,.
Cc1nn(C)c(C)c1NC(=O)COc1ccc(F)cc1Br,?,13µM*,.,?,?,.
